Only a sample is shown.
aSyn 5UTR act: Activators via SNCA 5'UTR binding, MLPCN. alpha-synuclein 5'UTR reporter, activators screen. activity score, % (tested at 7.5 µM), hits read low. 7.1% of 300,000 active. AID 1814; in the data active = activity score below about -60%
Numbers without * were called inactive.

SMILES	aSyn 5UTR act
COc1ccc(Cl)cc1Nc1nc(N)c2ccccc2n1	-103.3*
CC(C)c1ccc(/C=C/C(=O)N2CCOCC2)cc1	-155.8*
O=C1NC(c2ccccn2)Nc2sc3c(c21)CCC3 (stereo not drawn)	-123.6*
COc1ccc(C(=O)/C=C/C(=O)N(CC(=O)NC2CCCCC2)Cc2ccccc2)c(O)c1	66.6
Clc1ccsc1-c1ccnc(-n2cccc2)n1	-62.2*
Cc1ccc(SCC(=O)c2ccc[nH]2)cc1	-126.5*
O=C(Nc1cccnc1Cl)c1cc(-c2ccco2)on1	-80.3*
CC(=Nc1cccc(C)c1)c1sc2ccccc2c1O	-215.0*
COc1ccc(C2CC(c3ccc(C)o3)=NN2C(C)=O)cc1 (stereo not drawn)	-128.2*
Cc1cc(N/N=C/c2ccc(O)cc2O)nc(-c2ccccc2O)n1	74.6
COc1ccc(NC(=O)O/N=C/c2ccccc2)cc1	-140.1*
CCN(CC)C(=O)c1cc2sc3ccccc3c2s1	-134.5*
Cc1ccc(OCc2cc(C(=O)N3CCC(c4ccccc4Cl)C3)no2)cc1C (stereo not drawn)	-164.7*
CCOC(=O)Nc1ccc(Cc2ccncc2)cc1	-62.8*
O=C(CN1CC(=O)Oc2ccccc21)OCC(=O)c1ccccc1	-100.1*
CCc1ccc(C(=O)Nc2cc(C)on2)o1	-112.1*
c1ccc2[nH]c(SCc3cn4ccccc4n3)nc2c1	-61.7*
Cc1cccc(C(=O)Nc2ccc3ccccc3c2)c1	-110.9*
CCOC(=O)C1=C(c2ccccc2)OC(N)=C(C#N)C1C(C)C (stereo not drawn)	-102.9*
COC(=O)Nc1nnc(-c2ccc(OC)cc2)s1	-76.2*
CC(C)Cn1c(/C=N/Nc2nc3ccccc3[nH]2)nc2ccccc21	-337.1*
COc1ccc(C(=O)NCCSc2ccccc2)cc1OC	-129.2*
CCOC(=O)/C(C#N)=C(C)/C=C1\Sc2ccccc2N1CC	-105.5*
O=C(/C=C/c1ccccc1Cl)NNC(=O)c1cccs1	-82.9*
Cc1ccc(CSc2nc3ccncc3[nH]2)cc1	72.5
SMILES	aSyn 5UTR act
O=C(N/N=C/c1ccc([N+](=O)[O-])o1)c1cc(-c2ccncc2)nc2ccccc12	-66.7*
COC(=O)c1sc2nc3c(cc2c1N)CCCC3	-143.1*
O=S(=O)(c1ccc(Cl)cc1)N1CCC(c2nc3ccccc3[nH]2)CC1	75.9
Cc1nnc(Nc2ccc3c(c2)OCO3)c2ccccc12	-80.3*
O=C(O)c1cccc(-n2cc(-c3cccc(C(F)(F)F)c3)cn2)c1	-127.6*
N/C(=N\c1nc2ccccc2o1)NC(=O)c1ccc(Cl)cc1	-86.9*
Cc1ccccc1C(=O)Oc1ccc2ccc(O)cc2c1	-162.2*
CC(C)(C)c1ccc(-c2noc(CCC(=O)NCc3ccco3)n2)cc1	77.3
O=C(CCCN1C(=O)/C(=C/c2ccccc2Cl)SC1=S)NNC(=O)c1ccc(Cl)cc1	64.7
NC(=O)C1CCN(Cc2ccc(OCc3ccccc3)cc2)CC1	-95.0*
CC(Oc1cccc(Cl)c1)C(=O)Nc1nc(-c2ccccn2)cs1 (stereo not drawn)	63.7
Cc1ccc(Cn2c(CCNc3nc(-c4ccc(Cl)c([N+](=O)[O-])c4)cs3)nc3cc(Cl)c(Cl)cc32)cc1	-77.9*
Cc1cccc(NC(=O)c2ccc3ccccc3n2)c1C	-67.5*
CCC(C)NS(=O)(=O)c1ccc(NC(=O)C(Sc2ccccc2)c2ccccc2)cc1 (stereo not drawn)	55.9
C/C(=N\NC(=O)COc1ccccc1F)c1cc2ccccc2o1	-132.7*
COc1cccc(/C=C/c2ccccn2)c1O	-97.9*
c1ccc(CCNc2ccnc3cc4ccccc4cc23)cc1	116.7
CC(=O)c1ccc(NC(=O)c2cccc(NC(=O)c3ccccc3)c2)cc1	-115.6*
CC(=O)Nc1ccc(-c2csc(Nc3ncccn3)n2)cc1	-89.4*
CCOc1ccc(S(=O)(=O)NCc2ccccn2)cc1NC(=O)c1ccccc1F	75.6
CCCn1c(CNc2ccc(Br)cc2)nc2ccccc21	-118.5*
Cc1cc(Cl)ccc1OCC(=O)Nc1ccncc1	-81.4*
CCCc1c(C(=O)N/N=C/c2ccc(OCc3ccccc3)c(OC)c2)nnn1-c1nonc1N	-147.9*
O=C(NCc1cccnc1)c1c[nH]c2cc3c(cc2c1=O)OCCO3	-123.3*
C/C(=N\NC(=O)c1cc(C2CC2)nc2ccccc12)c1ccc(O)cc1O	73.7
SMILES	aSyn 5UTR act
Cc1cc(=O)oc2cc(NC(=O)c3cccc(Br)c3)ccc12	-166.1*
COc1ccc(OC)c2c1sc(=NC(=O)C1COc3ccccc3O1)n2C (stereo not drawn)	-128.4*
CCn1cc(Br)c(-c2nc3ccccc3c(=O)n2N)n1	-99.5*
CN(C)c1ccc(N=Cc2nc(-c3ccccc3)oc2O)cc1	-94.9*
Cc1ccc2ccc(C3C(=O)c4ccccc4C3=O)nc2c1	-145.7*
CCCn1nnc(NC(=O)c2cccc(OCC)c2)n1	-141.1*
Cc1cc(N2CCN(c3ccc(F)cc3)CC2)nc2cc(O)ccc12	-66.1*
COc1ccccc1C(=O)Nc1ccc2c3c(cccc13)CC2	-117.6*
CCOc1ccc(NC2=C(Cl)C(=O)N(C3CCCCC3)C2=O)cc1	-102.2*
NC(=O)C1CCN(C(=O)c2ccc3nc(N4CCCCC4)sc3c2)CC1	-102.5*
Cc1ccccc1C(=O)N1CCc2cc(-c3csc(NC(=O)CN4CCCC4)n3)ccc21	-98.8*
Cc1cccnc1CN1CCN(C(=O)CCc2nnc(CCc3ccccc3)o2)CC1	-72.0*
COc1cccc(NC(=O)C(=O)NCCCN2CCCC2=O)c1	-65.1*
COc1cc(OC)cc(C(=O)Nc2nc3ccc(S(C)(=O)=O)cc3s2)c1	-149.1*
CC(=O)N(C)c1ccc(NC(=S)Nc2cccc3ccccc23)cc1	-168.2*
O=C(CSc1n[nH]c(-c2ccccc2)n1)Nc1ccc(N2CCOCC2)cc1	-68.1*
C/C(=N\NC(=O)c1ccccc1C)c1ccc(NC(=O)c2cccs2)cc1	-148.1*
C=CCc1ccc(OCc2ccc(C(=O)O)o2)c(OC)c1	-120.7*
Cc1ccc(-c2nc(C#N)c(NCc3cccc4c3OCO4)o2)cc1	-65.8*
Cc1cc(C)n(CCc2nc(-c3cc4ccccc4o3)cs2)n1	-112.0*
COc1ccc(OC)c(S(=O)(=O)ON2C(=O)c3ccccc3C2=O)c1	-90.3*
Cc1ccc(C)c(NC(=S)Nc2ncccc2C)c1	-136.5*
Cc1oc(-c2ccc(-c3ccccc3)cc2)nc1CN(CCO)C(C)C	-182.1*
O=c1c(-c2ccc(O)cc2)coc2cc(OC3OC(CO)C(O)C(O)C3O)ccc12 (stereo not drawn)	-82.2*
CC1C(=O)NN=C1C(=O)N/N=C\C(Br)=C\c1ccccc1 (stereo not drawn)	-133.6*
SMILES	aSyn 5UTR act
CCOC(=O)CNC(=O)c1cc(-c2ccc3c(c2)OCCO3)oc1C	-99.5*
Cc1ccc(C(=O)N(C)c2nnc(-c3ccncc3)s2)cc1	-106.7*
Cc1ccc2nc(Cl)c(-c3ccccc3)cc2c1	74.2
COCc1cc(=O)oc2cc(NC(=O)c3ccc(C(C)(C)C)cc3)ccc12	-110.2*
CNC(=O)c1ccc(-c2ccc(F)cc2)s1	-101.4*
COc1ccc(C(=O)Nc2nnc(-c3ccccc3)s2)cc1	-189.4*
Cc1nc(NC(=S)Nc2ccccc2)sc1C	-165.6*
O=C(O)c1ccc(N/N=C/c2ccc3nccnc3c2)cc1	94.0
Cc1cccc(N(C)S(=O)(=O)c2ccc(-c3cnc(C4CC4)o3)cc2)c1	97.4
CCN1CCN(Cc2ccccc2NC(=O)Nc2ccc(C)cc2)CC1	-169.9*
O=C(COC(=O)/C=C/c1ccccc1[N+](=O)[O-])NC1CCS(=O)(=O)C1 (stereo not drawn)	-108.2*
O=C(NCc1cccs1)c1ccc2c(c1)OCCO2	-70.1*
COc1ccc(CCOC(=O)c2ccc(N)c([N+](=O)[O-])c2)cc1	-73.3*
